Experimental data taken from PMC5700166.

Experiments:
[1] = molecular target: T1, GST-Nv-NF-kB (Ser allele) (Nematostella vectensis, UniProt A7UNT2 2-411); experiment: protein-binding microarray (PBM); PBM: ~300 nM protein, 6 mM HEPES pH 7.8, 80 mM KCl, 0.5 mM EDTA, 0.5 mM EGTA, 6% glycerol, 35 ng/ul poly-dIdC, 1% milk, 1 h, room temperature; Ap Aiptasia and Nv Nematostella (sea anemones) / Co Capsaspora / Aq Amphimedon (sponge) / Dm Drosophila / Hu human; RHD is the Rel homology domain; high values mean tight binding; settings: dsDNA, one strand shown
T1 sequence: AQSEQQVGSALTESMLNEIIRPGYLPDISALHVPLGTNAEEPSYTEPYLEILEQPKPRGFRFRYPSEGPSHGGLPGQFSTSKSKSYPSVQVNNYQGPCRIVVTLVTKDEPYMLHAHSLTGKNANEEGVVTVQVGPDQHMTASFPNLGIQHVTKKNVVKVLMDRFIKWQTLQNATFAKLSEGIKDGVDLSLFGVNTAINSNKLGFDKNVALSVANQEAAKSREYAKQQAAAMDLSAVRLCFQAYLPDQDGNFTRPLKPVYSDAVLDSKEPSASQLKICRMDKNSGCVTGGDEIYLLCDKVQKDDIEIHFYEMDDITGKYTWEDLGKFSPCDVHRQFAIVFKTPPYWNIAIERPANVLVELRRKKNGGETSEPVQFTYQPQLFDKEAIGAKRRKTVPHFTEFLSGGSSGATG

GST-Hu-p50 = GST-Hu-p50 (Homo sapiens, UniProt P19838 7-356); experiment: as above; settings: dsDNA, one strand shown
Chain of GST-Hu-p50 (P19838 7-356): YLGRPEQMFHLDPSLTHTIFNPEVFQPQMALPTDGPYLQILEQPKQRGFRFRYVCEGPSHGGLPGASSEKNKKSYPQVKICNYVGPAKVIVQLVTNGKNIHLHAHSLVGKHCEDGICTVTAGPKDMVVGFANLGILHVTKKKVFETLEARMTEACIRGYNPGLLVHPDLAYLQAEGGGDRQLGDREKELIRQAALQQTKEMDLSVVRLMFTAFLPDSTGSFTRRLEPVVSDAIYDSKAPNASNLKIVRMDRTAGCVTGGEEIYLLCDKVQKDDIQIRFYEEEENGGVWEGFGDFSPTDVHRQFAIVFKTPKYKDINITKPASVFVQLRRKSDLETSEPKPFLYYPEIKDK

Sequence | binding signal [1] | binding signal (GST-Hu-p50)
CCGATTAACATCAGAAATTCCCATGATGTTAATCGGGTCTTGATTCGCTTGACGCTGCTG | 5.93 z-score | 4.64 z-score
CCGATTAACATCAGGGGAAGGGATGATGTTAATCGGGTCTTGATTCGCTTGACGCTGCTG | 5.77 z-score | 3.4 z-score
CCGATTAACATCAAAAAACACCCTGATGTTAATCGGGTCTTGATTCGCTTGACGCTGCTG | 4.25 z-score | 5.16 z-score
CCGATTAACATCAGGGAATTGTATGATGTTAATCGGGTCTTGATTCGCTTGACGCTGCTG | 4.84 z-score | 3.41 z-score
CCGATTAACATCAACATGGGAAATGATGTTAATCGGGTCTTGATTCGCTTGACGCTGCTG | 2.18 z-score | 1.56 z-score
CCGATTAACATCACAAACTTCCCTGATGTTAATCGGGTCTTGATTCGCTTGACGCTGCTG | 4.44 z-score | 2.88 z-score
CCGATTAACATCACACCACCCCCTGATGTTAATCGGGTCTTGATTCGCTTGACGCTGCTG | 3.35 z-score | 3.65 z-score
CCGATTAACATCAGGAATCTACCTGATGTTAATCGGGTCTTGATTCGCTTGACGCTGCTG | 1.79 z-score | 2.27 z-score
CCGATTAACATCAGATTTCCCACTGATGTTAATCGGGTCTTGATTCGCTTGACGCTGCTG | 3.83 z-score | 2.99 z-score
CCGATTAACATCAGGGACTCCCATGATGTTAATCGGGTCTTGATTCGCTTGACGCTGCTG | 3.88 z-score | 3.34 z-score
CCGATTAACATCATCCCCGTGTCTGATGTTAATCGGGTCTTGATTCGCTTGACGCTGCTG | 2.84 z-score | 2.68 z-score
CCGATTAACATCAGAATTCCCACTGATGTTAATCGGGTCTTGATTCGCTTGACGCTGCTG | 3.68 z-score | 3.3 z-score
CCGATTAACATCAGGAAAACCCATGATGTTAATCGGGTCTTGATTCGCTTGACGCTGCTG | 1.48 z-score | 2.32 z-score
CCGATTAACATCACCGCCCCCCCTGATGTTAATCGGGTCTTGATTCGCTTGACGCTGCTG | 4.44 z-score | 4.53 z-score
CCGATTAACATCAGGGAATGACCTGATGTTAATCGGGTCTTGATTCGCTTGACGCTGCTG | 1.65 z-score | 2.08 z-score
CCGATTAACATCAAAATTCCACCTGATGTTAATCGGGTCTTGATTCGCTTGACGCTGCTG | 3.38 z-score | 3.61 z-score
CCGATTAACATCAATTTCCCGCCTGATGTTAATCGGGTCTTGATTCGCTTGACGCTGCTG | 4.4 z-score | 2.33 z-score
CCGATTAACATCACAACACCCCCTGATGTTAATCGGGTCTTGATTCGCTTGACGCTGCTG | 5.01 z-score | 4.62 z-score
CCGATTAACATCAGGAGAATCCCTGATGTTAATCGGGTCTTGATTCGCTTGACGCTGCTG | 1.07 z-score | 1.64 z-score
CCGATTAACATCAAAGGAATCCCTGATGTTAATCGGGTCTTGATTCGCTTGACGCTGCTG | 1.78 z-score | 1.2 z-score
CCGATTAACATCAGGGAAAAGGATGATGTTAATCGGGTCTTGATTCGCTTGACGCTGCTG | 4.08 z-score | 1.47 z-score
CCGATTAACATCAGAAATCCCACTGATGTTAATCGGGTCTTGATTCGCTTGACGCTGCTG | 1.91 z-score | 2.66 z-score
CCGATTAACATCAGGGATTTTCATGATGTTAATCGGGTCTTGATTCGCTTGACGCTGCTG | 4.23 z-score | 4.44 z-score
CCGATTAACATCACATCTTTCCCTGATGTTAATCGGGTCTTGATTCGCTTGACGCTGCTG | 4.65 z-score | 2.43 z-score
CCGATTAACATCAAGGGGTCCCCTGATGTTAATCGGGTCTTGATTCGCTTGACGCTGCTG | 2.59 z-score | 3.06 z-score

Sequence | binding signal [1] | binding signal (GST-Hu-p50)
CCGATTAACATCAGGGAAATTCATGATGTTAATCGGGTCTTGATTCGCTTGACGCTGCTG | 5.89 z-score | 4.4 z-score
CCGATTAACATCACCCCTCCCCATGATGTTAATCGGGTCTTGATTCGCTTGACGCTGCTG | 3.22 z-score | 3.16 z-score
CCGATTAACATCAGACTGGGAAATGATGTTAATCGGGTCTTGATTCGCTTGACGCTGCTG | 1.66 z-score | 1.43 z-score
CCGATTAACATCAGAAGATTCCCTGATGTTAATCGGGTCTTGATTCGCTTGACGCTGCTG | 3.95 z-score | 4.09 z-score
CCGATTAACATCAAGTATTCCCATGATGTTAATCGGGTCTTGATTCGCTTGACGCTGCTG | 2.35 z-score | 1.64 z-score
CCGATTAACATCAAGGGATTCCCTGATGTTAATCGGGTCTTGATTCGCTTGACGCTGCTG | 4.98 z-score | 3.73 z-score
CCGATTAACATCAGGTAATTTACTGATGTTAATCGGGTCTTGATTCGCTTGACGCTGCTG | 3.5 z-score | 2.79 z-score
CCGATTAACATCAATTCCCAACATGATGTTAATCGGGTCTTGATTCGCTTGACGCTGCTG | 1.63 z-score | 1.56 z-score
CCGATTAACATCACCAGTTTCCCTGATGTTAATCGGGTCTTGATTCGCTTGACGCTGCTG | 4.89 z-score | 2.39 z-score
CCGATTAACATCAGGACAGTCCCTGATGTTAATCGGGTCTTGATTCGCTTGACGCTGCTG | 2.87 z-score | 4.04 z-score
CCGATTAACATCAGGCCACCCCCTGATGTTAATCGGGTCTTGATTCGCTTGACGCTGCTG | 2.48 z-score | 3.82 z-score
CCGATTAACATCAAGGATTTCCCTGATGTTAATCGGGTCTTGATTCGCTTGACGCTGCTG | 6.13 z-score | 4.33 z-score
CCGATTAACATCAAACCCCCCCGTGATGTTAATCGGGTCTTGATTCGCTTGACGCTGCTG | 4.7 z-score | 5.27 z-score
CCGATTAACATCAAATTCCCACTTGATGTTAATCGGGTCTTGATTCGCTTGACGCTGCTG | 3.95 z-score | 3.73 z-score
CCGATTAACATCAGGGGCTGTACTGATGTTAATCGGGTCTTGATTCGCTTGACGCTGCTG | 2.32 z-score | 3.36 z-score
CCGATTAACATCAATATAGTCCCTGATGTTAATCGGGTCTTGATTCGCTTGACGCTGCTG | 4.68 z-score | 3.8 z-score
CCGATTAACATCATAAGGGGTGTTGATGTTAATCGGGTCTTGATTCGCTTGACGCTGCTG | 1.09 z-score | 1.44 z-score
CCGATTAACATCAAGGAAACCCCTGATGTTAATCGGGTCTTGATTCGCTTGACGCTGCTG | 3.81 z-score | 5.22 z-score
CCGATTAACATCAGGGGCGCCCCTGATGTTAATCGGGTCTTGATTCGCTTGACGCTGCTG | 4.55 z-score | 4.9 z-score
CCGATTAACATCACGTCCCCCCCTGATGTTAATCGGGTCTTGATTCGCTTGACGCTGCTG | 4.17 z-score | 3.7 z-score
CCGATTAACATCAGGTAATCCCATGATGTTAATCGGGTCTTGATTCGCTTGACGCTGCTG | 2.09 z-score | 1.44 z-score
CCGATTAACATCAGGGCATACCCTGATGTTAATCGGGTCTTGATTCGCTTGACGCTGCTG | 1.31 z-score | 1.86 z-score
CCGATTAACATCAAGGTTTTCCCTGATGTTAATCGGGTCTTGATTCGCTTGACGCTGCTG | 6.21 z-score | 4.23 z-score
CCGATTAACATCAGGATTGCCCCTGATGTTAATCGGGTCTTGATTCGCTTGACGCTGCTG | 2.73 z-score | 3.69 z-score
CCGATTAACATCAGAATGCCCCCTGATGTTAATCGGGTCTTGATTCGCTTGACGCTGCTG | 3.07 z-score | 4.7 z-score

Sequence | binding signal [1] | binding signal (GST-Hu-p50)
CCGATTAACATCACCGCCCCACGTGATGTTAATCGGGTCTTGATTCGCTTGACGCTGCTG | 1.37 z-score | 2.36 z-score
CCGATTAACATCAGTCCCGCACTTGATGTTAATCGGGTCTTGATTCGCTTGACGCTGCTG | 1.03 z-score | 1.18 z-score
CCGATTAACATCAGAATCTCCCATGATGTTAATCGGGTCTTGATTCGCTTGACGCTGCTG | 1.67 z-score | 2.18 z-score
CCGATTAACATCACATATTTCCCTGATGTTAATCGGGTCTTGATTCGCTTGACGCTGCTG | 5.42 z-score | 3.71 z-score
CCGATTAACATCAGGGAATACCATGATGTTAATCGGGTCTTGATTCGCTTGACGCTGCTG | 2.61 z-score | 1.46 z-score
CCGATTAACATCAGGGACAGCCCTGATGTTAATCGGGTCTTGATTCGCTTGACGCTGCTG | 2.03 z-score | 3.54 z-score
CCGATTAACATCAGAATATTCCCTGATGTTAATCGGGTCTTGATTCGCTTGACGCTGCTG | 5.76 z-score | 3.75 z-score
CCGATTAACATCACGGGTTTTTCTGATGTTAATCGGGTCTTGATTCGCTTGACGCTGCTG | 3.59 z-score | 3.63 z-score
CCGATTAACATCACCCAGTTCCCTGATGTTAATCGGGTCTTGATTCGCTTGACGCTGCTG | 1.2 z-score | 1.24 z-score
CCGATTAACATCAGGGAGATTTATGATGTTAATCGGGTCTTGATTCGCTTGACGCTGCTG | 4.27 z-score | 4.86 z-score
CCGATTAACATCAAGGATTCCCGTGATGTTAATCGGGTCTTGATTCGCTTGACGCTGCTG | 2.82 z-score | 2.13 z-score
CCGATTAACATCAAGGACTTCCCTGATGTTAATCGGGTCTTGATTCGCTTGACGCTGCTG | 2.77 z-score | 2.42 z-score
CCGATTAACATCAGAAAATCCCATGATGTTAATCGGGTCTTGATTCGCTTGACGCTGCTG | 3.29 z-score | 3.86 z-score
CCGATTAACATCAAATGGGAATTTGATGTTAATCGGGTCTTGATTCGCTTGACGCTGCTG | 4.87 z-score | 3.42 z-score
CCGATTAACATCAGGGGGTATACTGATGTTAATCGGGTCTTGATTCGCTTGACGCTGCTG | 4.26 z-score | 3.99 z-score
CCGATTAACATCATGGGAAAAAATGATGTTAATCGGGTCTTGATTCGCTTGACGCTGCTG | 5.03 z-score | 3.83 z-score
CCGATTAACATCAGGGGAAGGTATGATGTTAATCGGGTCTTGATTCGCTTGACGCTGCTG | 5.76 z-score | 3.52 z-score
CCGATTAACATCAGGGAAAGTAATGATGTTAATCGGGTCTTGATTCGCTTGACGCTGCTG | 5.14 z-score | 3.58 z-score
CCGATTAACATCAAGTACCCCCCTGATGTTAATCGGGTCTTGATTCGCTTGACGCTGCTG | 4.15 z-score | 3.94 z-score
CCGATTAACATCAGGGGCACCCCTGATGTTAATCGGGTCTTGATTCGCTTGACGCTGCTG | 2.72 z-score | 3.94 z-score
CCGATTAACATCACCCGTTTCCCTGATGTTAATCGGGTCTTGATTCGCTTGACGCTGCTG | 4.29 z-score | 2.75 z-score
CCGATTAACATCAAAAAAACCCATGATGTTAATCGGGTCTTGATTCGCTTGACGCTGCTG | 4.6 z-score | 4.37 z-score
CCGATTAACATCAAAAAAGACCCTGATGTTAATCGGGTCTTGATTCGCTTGACGCTGCTG | 3.81 z-score | 3.95 z-score
